For 15 sequences, binding signal results are on record in publication PMC10812921, “Transcriptional Coactivator BOB1 (OBF1, OCA-B) Modulates the Specificity of DNA Recognition by the POU-Domain Factors OCT1 and OCT2 in a Monomeric Configuration”.

The target of one experiment is POU1 (OCT1 POU domain) (human, UniProt P14859 260-458). As to the kind of experiment: EMSA-SELEX-seq; no BOB1; 20 mM Tris-HCl pH 7.6, 140 mM NaCl, 10% glycerol, 0.5 mM EDTA, 0.05% Triton X-100, 0.1 mg/mL BSA, 0.1 mg/mL poly(dI-dC), 5 mM DTT, room temperature, 20 min; high values mean tight binding. The note with it: protein: recombinant; dsDNA, one strand shown. Summed up: (§1)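 Binding preference is the percentage of sequenced 8-mers matching a motif pattern. Tagged POU-domain proteins expressed in E. coli BL21 were purified under denaturing conditions and renatured. For binding, 30 ng protein met 300 ng of a PCR-amplified double-stranded random 35-nt library, with or without 28 ng coactivator protein, in 20 μL Tris–HCl pH 7.6 binding buffer for 20 min at RT. Complex bands were cut from native 6% PAGE, eluted and PCR-amplified over four rounds, then Illumina-sequenced.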
In general terms: A gel shift assay detects complexes by their altered migration in electrophoresis.

The target in a further experiment is T1, POU2 (OCT2 POU domain) (human, UniProt P09086 175-386).
T1 sequence: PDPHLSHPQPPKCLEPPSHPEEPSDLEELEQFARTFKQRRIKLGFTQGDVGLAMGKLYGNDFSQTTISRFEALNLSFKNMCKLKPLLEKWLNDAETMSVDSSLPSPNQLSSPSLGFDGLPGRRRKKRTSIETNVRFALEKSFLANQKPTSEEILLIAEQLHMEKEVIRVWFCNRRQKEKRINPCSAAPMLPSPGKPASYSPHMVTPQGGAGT
Described as above. The following applies: protein: recombinant; dsDNA, one strand shown. Summed up: as §1

The target in experiment [1] is POU1 (OCT1 POU domain);BOB1 (OBF1, OCA-B) (human;human, UniProt P14859;Q16633 260-458;1-256, |). The experiment in a line: EMSA-SELEX-seq; with BOB1 (ternary complex band); 20 mM Tris-HCl pH 7.6, 140 mM NaCl, 10% glycerol, 0.5 mM EDTA, 0.05% Triton X-100, 0.1 mg/mL BSA, 0.1 mg/mL poly(dI-dC), 5 mM DTT, room temperature, 20 min; high values mean tight binding. The note with it: protein: recombinant;recombinant; copies: 1;1; dsDNA, one strand shown. Summed up: as §1

In experiment [2] the target is T2, POU2 (OCT2 POU domain);BOB1 (OBF1, OCA-B) (human;human, UniProt P09086;Q16633 175-386;1-256, |).
T2 sequence 1: T1 sequence
T2 sequence 2: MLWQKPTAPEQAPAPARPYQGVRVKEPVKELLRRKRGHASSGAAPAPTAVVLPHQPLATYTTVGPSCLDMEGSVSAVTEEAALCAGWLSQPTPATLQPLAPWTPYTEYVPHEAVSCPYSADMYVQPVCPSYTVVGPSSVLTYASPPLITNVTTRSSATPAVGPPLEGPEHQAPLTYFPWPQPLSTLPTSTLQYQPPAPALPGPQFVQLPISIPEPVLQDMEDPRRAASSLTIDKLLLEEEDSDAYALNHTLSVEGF
The experiment is described as above. The following applies: protein: recombinant;recombinant; copies: 1;1; dsDNA, one strand shown. In outline: as §1

Chain of POU1 (OCT1 POU domain) (P14859 260-458): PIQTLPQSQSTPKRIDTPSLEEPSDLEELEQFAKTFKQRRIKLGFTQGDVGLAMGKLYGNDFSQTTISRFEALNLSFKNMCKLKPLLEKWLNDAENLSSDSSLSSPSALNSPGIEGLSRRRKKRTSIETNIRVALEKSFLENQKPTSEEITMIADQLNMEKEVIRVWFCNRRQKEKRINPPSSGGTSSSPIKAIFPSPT

For AGACTAAA, the binding signal in the experiment with POU1 (OCT1 POU domain) was 0.0374 % of ANNNNAAN 8-mers; with POU2 (OCT2 POU domain), 0.0443 % of ANNNNAAN 8-mers; in experiment [1] it was 0.0297 % of ANNNNAAN 8-mers; in experiment [2], 0.0289 % of ANNNNAAN 8-mers.
On to ACTCCAAG, for which the binding signal with POU1 (OCT1 POU domain) was 0.0191 % of ANNNNAAN 8-mers; with POU2 (OCT2 POU domain), 0.0196 % of ANNNNAAN 8-mers; in experiment [1], 0.0195 % of ANNNNAAN 8-mers; in experiment [2], 0.0124 % of ANNNNAAN 8-mers.
For AGTAAAAC, the binding signal in the experiment with POU1 (OCT1 POU domain) was 0.0427 % of ANNNNAAN 8-mers; with POU2 (OCT2 POU domain), 0.0391 % of ANNNNAAN 8-mers; in experiment [1] it was 0.0663 % of ANNNNAAN 8-mers; in experiment [2], 0.0454 % of ANNNNAAN 8-mers.
With ACTTCAAG, the binding signal with POU1 (OCT1 POU domain) is 0.0194 % of ANNNNAAN 8-mers; with POU2 (OCT2 POU domain) it was 0.0236 % of ANNNNAAN 8-mers; in experiment [1], 0.0168 % of ANNNNAAN 8-mers; in experiment [2], 0.0256 % of ANNNNAAN 8-mers.
Consider ACTGCAAT, for which the binding signal was 0.0301 % of ANNNNAAN 8-mers in the experiment with POU1 (OCT1 POU domain), 0.0213 % of ANNNNAAN 8-mers in the experiment with POU2 (OCT2 POU domain), 0.0367 % of ANNNNAAN 8-mers in experiment [1] and 0.0248 % of ANNNNAAN 8-mers in experiment [2].
AGTAGAAC: the binding signal is 0.0271 % of ANNNNAAN 8-mers in the experiment with POU1 (OCT1 POU domain), 0.0242 % of ANNNNAAN 8-mers in the experiment with POU2 (OCT2 POU domain), 0.0242 % of ANNNNAAN 8-mers in experiment [1] and 0.0239 % of ANNNNAAN 8-mers in experiment [2].
With ATGACAAC, the binding signal with POU1 (OCT1 POU domain) was 0.0259 % of ANNNNAAN 8-mers; in the experiment with POU2 (OCT2 POU domain) it was 0.0207 % of ANNNNAAN 8-mers; in experiment [1], 0.0277 % of ANNNNAAN 8-mers; in experiment [2], 0.0355 % of ANNNNAAN 8-mers.
On the same counts, the results for ATGAGAAA are 0.0755 % of ANNNNAAN 8-mers, 0.0765 % of ANNNNAAN 8-mers, 0.0738 % of ANNNNAAN 8-mers and 0.0792 % of ANNNNAAN 8-mers.
For the sequence AATTAAAC, the binding signal was 0.14 % of ANNNNAAN 8-mers in the experiment with POU1 (OCT1 POU domain), 0.194 % of ANNNNAAN 8-mers in the experiment with POU2 (OCT2 POU domain), 0.0905 % of ANNNNAAN 8-mers in experiment [1] and 0.0966 % of ANNNNAAN 8-mers in experiment [2].
AAAGTAAG: the binding signal was 0.0641 % of ANNNNAAN 8-mers in the experiment with POU1 (OCT1 POU domain), 0.0685 % of ANNNNAAN 8-mers with POU2 (OCT2 POU domain), 0.0851 % of ANNNNAAN 8-mers in experiment [1] and 0.0834 % of ANNNNAAN 8-mers in experiment [2].
AGCGAAAC: the binding signal with POU1 (OCT1 POU domain) is 0.0183 % of ANNNNAAN 8-mers; in the experiment with POU2 (OCT2 POU domain) it was 0.023 % of ANNNNAAN 8-mers; in experiment [1], 0.0137 % of ANNNNAAN 8-mers; in experiment [2] it was 0.0198 % of ANNNNAAN 8-mers.
On the same counts, the results for ATTAAAAT are 0.614 % of ANNNNAAN 8-mers, 0.636 % of ANNNNAAN 8-mers, 0.228 % of ANNNNAAN 8-mers and 0.204 % of ANNNNAAN 8-mers.
AAACGAAT: the binding signal with POU1 (OCT1 POU domain) was 0.0767 % of ANNNNAAN 8-mers; with POU2 (OCT2 POU domain) it was 0.0783 % of ANNNNAAN 8-mers; in experiment [1], 0.0675 % of ANNNNAAN 8-mers; in experiment [2], 0.0792 % of ANNNNAAN 8-mers.
In the case of AACTAAAA, the binding signal in the experiment with POU1 (OCT1 POU domain) was 0.0431 % of ANNNNAAN 8-mers; with POU2 (OCT2 POU domain), 0.0478 % of ANNNNAAN 8-mers; in experiment [1] it was 0.0386 % of ANNNNAAN 8-mers; in experiment [2] it was 0.0305 % of ANNNNAAN 8-mers.
On the same counts, the results for AAGGGAAT are 0.115 % of ANNNNAAN 8-mers, 0.121 % of ANNNNAAN 8-mers, 0.0765 % of ANNNNAAN 8-mers and 0.0908 % of ANNNNAAN 8-mers.
